Consider one sequence from paper PMC7862700, “An all-to-all approach to the identification of sequence-specific readers for epigenetic DNA modifications on cytosine”.

Assay in all cases: DAPPL (digital affinity profiling via proximity ligation, sequencing); 10 mM Tris-HCl pH 7.5, 50 mM NaCl, 1 mM DTT, 4% glycerol, room temperature, 30 min; GST-TFs on glutathione beads, 16-mer random dsDNA library, 0.1% formaldehyde crosslink after washing; high values mean tight binding
Conditions in all cases: protein: recombinant; tags: N-terminal GST; dsDNA, one strand shown

One experiment addresses T1, GABPA (Homo sapiens, UniProt Q06546 1-454).
T1 sequence: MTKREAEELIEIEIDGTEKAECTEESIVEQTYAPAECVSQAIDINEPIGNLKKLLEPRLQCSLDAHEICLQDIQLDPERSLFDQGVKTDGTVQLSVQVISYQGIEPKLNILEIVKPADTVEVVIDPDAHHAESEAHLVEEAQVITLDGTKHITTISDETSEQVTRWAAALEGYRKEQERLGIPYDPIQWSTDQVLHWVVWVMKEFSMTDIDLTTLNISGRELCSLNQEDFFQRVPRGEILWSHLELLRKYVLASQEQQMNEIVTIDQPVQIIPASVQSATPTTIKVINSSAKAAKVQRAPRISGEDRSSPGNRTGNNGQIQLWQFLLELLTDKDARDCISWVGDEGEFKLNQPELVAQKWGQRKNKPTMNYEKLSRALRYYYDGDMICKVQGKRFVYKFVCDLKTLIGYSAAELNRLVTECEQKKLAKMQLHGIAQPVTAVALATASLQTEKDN
Summed up: (§1)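 GST fusions of human transcription factors were expressed in yeast and captured with glutathione beads. Once given DNA barcodes and pooled alongside a tag-only sample, they were incubated for 30 min at room temperature with 200 nmole of a random double-stranded 16-mer DNA library in Tris/NaCl/DTT/glycerol buffer, then washed, crosslinked (0.1% formaldehyde), proximity-ligated, PCR-amplified and sequenced on an Illumina NextSeq500. The binding signal of each hexamer is its read frequency for a factor divided by its frequency for the tag-only sample.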

For the next experiment, the target named is T2, ERG (Homo sapiens, UniProt P11308 1-479).
T2 sequence: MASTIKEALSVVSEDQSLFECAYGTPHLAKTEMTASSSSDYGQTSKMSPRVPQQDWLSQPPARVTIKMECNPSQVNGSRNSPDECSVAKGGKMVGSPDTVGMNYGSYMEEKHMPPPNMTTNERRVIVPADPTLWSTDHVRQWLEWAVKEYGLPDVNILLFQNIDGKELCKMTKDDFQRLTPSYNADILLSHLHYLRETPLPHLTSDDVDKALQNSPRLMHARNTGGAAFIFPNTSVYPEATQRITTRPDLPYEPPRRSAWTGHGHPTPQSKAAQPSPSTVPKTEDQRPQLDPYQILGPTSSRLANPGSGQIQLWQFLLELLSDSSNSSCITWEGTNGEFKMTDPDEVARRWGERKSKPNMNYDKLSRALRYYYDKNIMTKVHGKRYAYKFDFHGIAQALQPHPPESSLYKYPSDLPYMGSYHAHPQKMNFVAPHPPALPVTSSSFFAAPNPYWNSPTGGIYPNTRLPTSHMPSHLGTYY
Summed up: as §1

The target in the next experiment is ELF1 (Homo sapiens, UniProt P32519 1-619). The method, boiled down: as §1
The target of the next experiment is T3, EHF (Homo sapiens, UniProt Q9NZC4 1-300).
T3 sequence: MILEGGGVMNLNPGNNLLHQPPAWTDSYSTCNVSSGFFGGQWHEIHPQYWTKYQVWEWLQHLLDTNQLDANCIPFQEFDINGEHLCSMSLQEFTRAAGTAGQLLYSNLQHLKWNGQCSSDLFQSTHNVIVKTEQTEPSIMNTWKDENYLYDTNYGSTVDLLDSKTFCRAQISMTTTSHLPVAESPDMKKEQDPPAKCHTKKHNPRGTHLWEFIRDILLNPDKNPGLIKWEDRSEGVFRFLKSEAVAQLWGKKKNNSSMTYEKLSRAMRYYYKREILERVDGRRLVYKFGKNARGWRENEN
The method, boiled down:
as §1

In the next experiment the target is SPI1 (Homo sapiens, UniProt P17947 1-270). Summed up:
as §1

In another experiment the target is SPIB (Homo sapiens, UniProt Q01892 1-262). The method, boiled down:
as §1

A further experiment has as its target T4, FEV (Homo sapiens, UniProt Q99581 1-238).
T4 sequence: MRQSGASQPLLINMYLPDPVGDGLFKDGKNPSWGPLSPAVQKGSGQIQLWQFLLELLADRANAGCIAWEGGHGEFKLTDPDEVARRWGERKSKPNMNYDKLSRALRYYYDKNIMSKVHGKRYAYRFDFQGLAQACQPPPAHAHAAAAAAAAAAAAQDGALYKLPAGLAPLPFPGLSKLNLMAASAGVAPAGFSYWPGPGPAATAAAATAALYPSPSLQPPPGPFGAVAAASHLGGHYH
The method, boiled down:
as §1

A further experiment deals with ETV5 (Homo sapiens, UniProt P41161 1-510). The method, boiled down:
as §1

For the next experiment, the target named is ELF4 (Homo sapiens, UniProt Q99607 1-663). Summed up: as §1
For another experiment, the target named is T5, ELK4 (Homo sapiens, UniProt P28324-2 1-405).
T5 sequence: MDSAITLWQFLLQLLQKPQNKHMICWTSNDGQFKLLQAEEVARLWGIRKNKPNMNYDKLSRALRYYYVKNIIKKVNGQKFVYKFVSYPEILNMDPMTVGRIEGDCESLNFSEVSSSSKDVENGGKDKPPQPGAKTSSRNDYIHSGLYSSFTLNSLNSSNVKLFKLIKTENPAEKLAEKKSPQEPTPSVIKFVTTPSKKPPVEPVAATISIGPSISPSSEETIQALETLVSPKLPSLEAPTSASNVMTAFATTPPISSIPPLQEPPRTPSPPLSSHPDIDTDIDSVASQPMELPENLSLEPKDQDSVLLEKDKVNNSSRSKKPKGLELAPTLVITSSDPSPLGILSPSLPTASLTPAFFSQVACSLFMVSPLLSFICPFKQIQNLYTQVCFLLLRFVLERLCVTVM
The method, boiled down: as §1

In the next experiment the target is T6, ETV2 (Homo sapiens, UniProt O00321 1-342).
T6 sequence: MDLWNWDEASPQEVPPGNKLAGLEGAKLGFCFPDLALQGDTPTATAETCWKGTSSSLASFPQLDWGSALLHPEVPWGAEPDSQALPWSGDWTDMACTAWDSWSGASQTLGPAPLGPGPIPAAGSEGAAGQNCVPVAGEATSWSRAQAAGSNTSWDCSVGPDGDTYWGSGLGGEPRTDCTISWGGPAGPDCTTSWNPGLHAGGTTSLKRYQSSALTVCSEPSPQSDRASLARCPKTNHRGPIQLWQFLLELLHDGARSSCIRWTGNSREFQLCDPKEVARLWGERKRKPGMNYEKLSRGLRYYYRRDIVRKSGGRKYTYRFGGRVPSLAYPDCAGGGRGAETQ
The method, boiled down:
as §1

The next experiment addresses T7, ELF3 (Homo sapiens, UniProt P78545 1-371).
T7 sequence: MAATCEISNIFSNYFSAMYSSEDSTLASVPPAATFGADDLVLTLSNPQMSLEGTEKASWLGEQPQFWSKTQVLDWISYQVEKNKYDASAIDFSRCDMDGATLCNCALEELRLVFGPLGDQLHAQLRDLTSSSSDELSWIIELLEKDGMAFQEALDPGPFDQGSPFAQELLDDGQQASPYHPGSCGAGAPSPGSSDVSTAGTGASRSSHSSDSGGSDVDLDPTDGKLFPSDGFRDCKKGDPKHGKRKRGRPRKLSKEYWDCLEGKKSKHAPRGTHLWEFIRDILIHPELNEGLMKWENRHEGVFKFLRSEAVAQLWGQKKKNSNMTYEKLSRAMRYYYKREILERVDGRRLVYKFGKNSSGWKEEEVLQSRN
Summed up:
as §1

Another experiment addresses ETV1 (Homo sapiens, UniProt P50549 1-477). The method, boiled down:
as §1

The target of the next experiment is T8, ERF (Homo sapiens, UniProt P50548 1-548).
T8 sequence: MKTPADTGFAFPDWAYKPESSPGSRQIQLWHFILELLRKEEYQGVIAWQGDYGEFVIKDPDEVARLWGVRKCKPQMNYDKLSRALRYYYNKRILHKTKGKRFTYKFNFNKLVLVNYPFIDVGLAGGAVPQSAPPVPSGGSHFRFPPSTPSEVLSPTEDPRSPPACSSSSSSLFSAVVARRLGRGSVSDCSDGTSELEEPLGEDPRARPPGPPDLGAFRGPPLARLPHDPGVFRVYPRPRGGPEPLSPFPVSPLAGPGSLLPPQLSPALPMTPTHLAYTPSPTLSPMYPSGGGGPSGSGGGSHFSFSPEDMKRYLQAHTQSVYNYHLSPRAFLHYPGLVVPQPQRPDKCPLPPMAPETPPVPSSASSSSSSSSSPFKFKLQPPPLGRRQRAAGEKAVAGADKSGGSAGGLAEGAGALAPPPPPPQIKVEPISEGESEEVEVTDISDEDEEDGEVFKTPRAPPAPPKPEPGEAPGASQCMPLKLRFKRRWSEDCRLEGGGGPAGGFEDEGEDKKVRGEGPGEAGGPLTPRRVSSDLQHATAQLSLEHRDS
Summed up:
as §1

A further experiment has as its target T9, ETV3L (Homo sapiens, UniProt Q6ZN32 1-361).
T9 sequence: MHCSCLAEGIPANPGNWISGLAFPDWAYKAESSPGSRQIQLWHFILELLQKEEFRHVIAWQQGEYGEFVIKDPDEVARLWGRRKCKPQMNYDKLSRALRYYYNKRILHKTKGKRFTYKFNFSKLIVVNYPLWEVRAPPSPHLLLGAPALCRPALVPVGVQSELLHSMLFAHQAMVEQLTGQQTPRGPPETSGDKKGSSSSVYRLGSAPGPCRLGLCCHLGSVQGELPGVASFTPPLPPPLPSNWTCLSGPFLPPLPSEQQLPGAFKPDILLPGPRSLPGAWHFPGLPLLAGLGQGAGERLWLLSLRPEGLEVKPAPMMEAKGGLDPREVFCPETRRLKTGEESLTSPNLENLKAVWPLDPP
Summed up: as §1

The next experiment concerns the target T10, ETV7 (Homo sapiens, UniProt Q9Y603 1-341).
T10 sequence: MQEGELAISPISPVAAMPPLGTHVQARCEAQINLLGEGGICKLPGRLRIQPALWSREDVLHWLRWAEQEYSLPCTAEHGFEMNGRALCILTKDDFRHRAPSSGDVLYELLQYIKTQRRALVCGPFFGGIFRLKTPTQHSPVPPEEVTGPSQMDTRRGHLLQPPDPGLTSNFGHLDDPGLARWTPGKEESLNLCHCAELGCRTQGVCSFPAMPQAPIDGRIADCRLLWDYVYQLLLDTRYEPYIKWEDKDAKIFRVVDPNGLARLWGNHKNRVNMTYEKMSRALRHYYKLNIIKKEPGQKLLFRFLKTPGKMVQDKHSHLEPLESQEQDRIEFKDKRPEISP
The method, boiled down: as §1

Another experiment addresses ETV6 (Homo sapiens, UniProt P41212 1-452). Summed up:
as §1

Sequence of ETV6 (P41212 whole entry): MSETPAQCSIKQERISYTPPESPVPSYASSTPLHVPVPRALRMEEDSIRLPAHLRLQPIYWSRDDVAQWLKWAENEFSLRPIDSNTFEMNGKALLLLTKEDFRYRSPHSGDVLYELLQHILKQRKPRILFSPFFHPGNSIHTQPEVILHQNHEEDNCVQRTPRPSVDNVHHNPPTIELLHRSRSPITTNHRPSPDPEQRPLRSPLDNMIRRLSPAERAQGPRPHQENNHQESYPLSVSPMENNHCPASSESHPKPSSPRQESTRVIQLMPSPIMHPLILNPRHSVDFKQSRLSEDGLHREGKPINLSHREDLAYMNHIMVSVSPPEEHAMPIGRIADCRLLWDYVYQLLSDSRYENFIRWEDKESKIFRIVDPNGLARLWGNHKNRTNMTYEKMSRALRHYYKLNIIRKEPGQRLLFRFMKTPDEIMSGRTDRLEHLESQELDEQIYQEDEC
Sequence of SPIB (Q01892 whole entry): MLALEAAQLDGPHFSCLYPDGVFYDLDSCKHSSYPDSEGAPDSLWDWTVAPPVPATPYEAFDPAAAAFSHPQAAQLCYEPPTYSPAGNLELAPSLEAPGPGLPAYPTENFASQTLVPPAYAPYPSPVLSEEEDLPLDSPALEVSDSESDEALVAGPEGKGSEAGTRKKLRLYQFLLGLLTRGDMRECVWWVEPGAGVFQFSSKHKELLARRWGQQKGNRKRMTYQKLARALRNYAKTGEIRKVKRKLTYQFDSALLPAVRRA
Sequence of ETV5 (P41161 whole entry): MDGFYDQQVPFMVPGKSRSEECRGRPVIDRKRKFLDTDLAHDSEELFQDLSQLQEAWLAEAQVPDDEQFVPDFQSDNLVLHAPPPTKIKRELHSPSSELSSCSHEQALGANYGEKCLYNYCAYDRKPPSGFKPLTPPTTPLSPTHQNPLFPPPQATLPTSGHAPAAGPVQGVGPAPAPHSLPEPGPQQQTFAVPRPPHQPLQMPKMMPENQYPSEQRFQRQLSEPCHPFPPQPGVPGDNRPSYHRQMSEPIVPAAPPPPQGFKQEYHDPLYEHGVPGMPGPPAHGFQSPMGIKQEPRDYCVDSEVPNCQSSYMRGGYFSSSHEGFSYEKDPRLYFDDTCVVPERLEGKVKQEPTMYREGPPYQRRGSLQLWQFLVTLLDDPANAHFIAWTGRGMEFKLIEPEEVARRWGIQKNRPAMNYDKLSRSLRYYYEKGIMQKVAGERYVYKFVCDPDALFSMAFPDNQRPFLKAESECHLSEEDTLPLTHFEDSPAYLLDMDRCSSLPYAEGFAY
Sequence of ETV1 (P50549 whole entry): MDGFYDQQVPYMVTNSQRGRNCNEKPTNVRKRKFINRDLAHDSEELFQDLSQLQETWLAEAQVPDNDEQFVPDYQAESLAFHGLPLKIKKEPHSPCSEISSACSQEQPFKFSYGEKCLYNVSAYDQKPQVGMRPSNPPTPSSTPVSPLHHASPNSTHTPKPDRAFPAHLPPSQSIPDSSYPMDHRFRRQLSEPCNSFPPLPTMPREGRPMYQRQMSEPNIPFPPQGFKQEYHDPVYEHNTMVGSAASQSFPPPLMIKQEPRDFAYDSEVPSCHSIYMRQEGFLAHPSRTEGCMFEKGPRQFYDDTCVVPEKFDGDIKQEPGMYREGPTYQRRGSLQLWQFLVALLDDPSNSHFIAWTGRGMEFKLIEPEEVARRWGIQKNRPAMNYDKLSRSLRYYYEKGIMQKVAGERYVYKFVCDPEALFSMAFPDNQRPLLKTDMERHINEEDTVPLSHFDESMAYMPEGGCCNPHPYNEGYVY
Sequence of ELF1 (P32519 whole entry): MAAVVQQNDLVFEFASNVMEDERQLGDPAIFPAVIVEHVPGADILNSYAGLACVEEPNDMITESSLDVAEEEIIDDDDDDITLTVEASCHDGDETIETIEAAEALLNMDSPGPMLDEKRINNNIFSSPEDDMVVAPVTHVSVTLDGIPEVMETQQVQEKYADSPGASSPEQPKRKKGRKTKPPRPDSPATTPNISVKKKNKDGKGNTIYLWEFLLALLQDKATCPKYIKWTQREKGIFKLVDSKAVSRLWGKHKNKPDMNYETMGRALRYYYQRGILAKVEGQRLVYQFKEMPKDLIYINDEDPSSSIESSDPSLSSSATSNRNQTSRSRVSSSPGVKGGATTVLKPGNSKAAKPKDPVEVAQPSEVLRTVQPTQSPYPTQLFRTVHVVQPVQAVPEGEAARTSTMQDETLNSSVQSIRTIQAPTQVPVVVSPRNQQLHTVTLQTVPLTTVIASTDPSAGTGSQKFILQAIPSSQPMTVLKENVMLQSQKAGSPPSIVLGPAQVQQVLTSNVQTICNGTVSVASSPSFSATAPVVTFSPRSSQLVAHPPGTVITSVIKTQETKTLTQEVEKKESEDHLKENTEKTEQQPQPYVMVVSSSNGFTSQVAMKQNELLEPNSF
Sequence of ELF4 (Q99607 whole entry): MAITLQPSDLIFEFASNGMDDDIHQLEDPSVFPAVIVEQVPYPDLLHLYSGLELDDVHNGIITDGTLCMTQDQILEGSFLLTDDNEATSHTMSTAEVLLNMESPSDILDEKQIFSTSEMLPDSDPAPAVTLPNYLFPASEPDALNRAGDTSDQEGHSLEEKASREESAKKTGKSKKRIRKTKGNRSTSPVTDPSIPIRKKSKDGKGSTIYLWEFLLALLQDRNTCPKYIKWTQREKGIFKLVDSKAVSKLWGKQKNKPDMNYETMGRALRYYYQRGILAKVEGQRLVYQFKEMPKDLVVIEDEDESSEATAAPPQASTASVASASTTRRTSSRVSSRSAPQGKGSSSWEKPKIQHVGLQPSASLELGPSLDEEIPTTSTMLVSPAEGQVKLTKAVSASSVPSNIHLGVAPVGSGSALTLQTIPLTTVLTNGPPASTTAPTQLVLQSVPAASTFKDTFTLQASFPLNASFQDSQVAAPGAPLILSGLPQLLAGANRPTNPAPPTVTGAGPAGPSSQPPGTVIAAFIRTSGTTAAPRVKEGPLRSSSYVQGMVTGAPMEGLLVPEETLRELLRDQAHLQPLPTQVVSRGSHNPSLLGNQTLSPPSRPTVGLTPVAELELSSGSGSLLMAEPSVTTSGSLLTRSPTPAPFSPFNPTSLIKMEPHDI

Turning to CATAAT, the binding signal with GABPA is 1.01 fold enrichment (6-mer frequency, TF over GST control); with ERG, 1.1 fold enrichment (6-mer frequency, TF over GST control); with ELF1, 1.02 fold enrichment (6-mer frequency, TF over GST control); with EHF, 1.13 fold enrichment (6-mer frequency, TF over GST control); with SPI1, 1 fold enrichment (6-mer frequency, TF over GST control); in the experiment with SPIB it was 1.04 fold enrichment (6-mer frequency, TF over GST control). The binding signal with FEV is 1.01 fold enrichment (6-mer frequency, TF over GST control); in the experiment with ETV5, 1.09 fold enrichment (6-mer frequency, TF over GST control); in the experiment with ELF4 it was 1.01 fold enrichment (6-mer frequency, TF over GST control); with ELK4 it was 1.03 fold enrichment (6-mer frequency, TF over GST control); with ETV2, 1 fold enrichment (6-mer frequency, TF over GST control); with ELF3 it was 1.01 fold enrichment (6-mer frequency, TF over GST control). Further, the binding signal in the experiment with ETV1 is 1.05 fold enrichment (6-mer frequency, TF over GST control); in the experiment with ERF, 1.02 fold enrichment (6-mer frequency, TF over GST control); with ETV3L it was 1.01 fold enrichment (6-mer frequency, TF over GST control); with ETV7, 1.02 fold enrichment (6-mer frequency, TF over GST control); with ETV6 it was 1.07 fold enrichment (6-mer frequency, TF over GST control).
